Experiment [1] is described as follows: NCI Yeast Anticancer Drug Screen. Data for the rad50 strain (AID 155).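 Further: 0% = growth of vehicle-only cultures of the same strain.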 Particulars: S. cerevisiae rad50 strain growth inhibition; at 50.0 µM; stronger effect = higher value. The procedure, abridged:
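Genetically altered yeast (DNA repair pathway); compound treatment; growth inhibition vs vehicle ctrl.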

Experiment [2] can be described thus: NCI Yeast Anticancer Drug Screen. Data for the mec2-1 strain (AID 157). Particulars: S. cerevisiae mec2-1 strain, at 50.0 µM, stronger effect = higher value. Put shortly: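 Yeast mec2-1 mutant treated with compound. Readout: growth inhibition vs vehicle controls.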
A short description of experiment [3]: NCI Yeast Anticancer Drug Screen. Data for the sgs1 mgt1 strain (AID 161).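 Further: 0% = growth of cultures given vehicle only.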 Particulars: S. cerevisiae sgs1 mgt1 strain, at 50.0 µM, stronger effect = higher value. The procedure, abridged:
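Genetically altered yeast, compound exposure, growth inhibition relative to vehicle.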

The nature of experiment [4]: NCI Yeast Anticancer Drug Screen. Data for the cln2 rad14 strain (AID 165).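 Further: 0% = growth equal to vehicle treated cultures.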 The following applies: S. cerevisiae cln2 rad14 strain, at 50.0 µM, stronger effect = higher value. The procedure, abridged:
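cln2 rad14 yeast strain; compound exposure; growth inhibition read vs vehicle controls.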

Experiment [5] is described as follows: NCI Yeast Anticancer Drug Screen. Data for the bub3 strain (AID 167). Particulars: S. cerevisiae bub3 mutant strain, at 50.0 µM, stronger effect = higher value. The procedure, abridged:
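Yeast carrying a defined mutation is treated with each compound, and growth is compared with that of vehicle-exposed cells to give inhibition.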

Experiment [6] can be described thus: NCI Yeast Anticancer Drug Screen. Data for the mlh1 rad18 strain (AID 175). The following applies: S. cerevisiae mlh1 rad18 strain growth inhibition; at 50.0 µM; stronger effect = higher value. Put shortly:
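Yeast w/ defined DNA-repair lesions; compound exposure; growth vs vehicle controls → % inhibition.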

“And” between values parts separate entries of the source, which are not always exact repeats. Equal entries are not always repeated. The panel holds about 79,000 compounds, 15% with a hit somewhere; the sample as a whole holds those more often. A number with no mark means an inactive call. The source made the active and inactive calls. No stated cut-off is given here; in the data, active means growth inhibition above about 70%; inactive means the rest.

As to `O=C(Cc1cccc([N+](=O)[O-])c1)Nc1cccc(S(=O)(=O)F)c1`, the growth inhibition is 5.8% in experiment [1]; -19.6% in experiment [2]; -20.3% in experiment [3]; -2.9% in experiment [4]; 16.6% in experiment [5]; 23.9% in experiment [6].

Regarding `COC(CN1CCOCCOCCOCC1)CN1CCOCCOCCOCC1`, the growth inhibition is -9.3% in experiment [1]; -6.55% in experiment [2]; -29.1% in experiment [3]; 15.4% in experiment [4]; 14.2% in experiment [5]; -17.8% in experiment [6].

As for `COCCCNCCCN1CC1`, the growth inhibition in experiment [1] is 2.25%; in experiment [2] it was -4.4%; in experiment [3], -6.9%; in experiment [4] it was -22.7%; in experiment [5], -22.4%; in experiment [6] it was 10.1%.

As to `COC(=O)C1C(O)C(C)C(O)C(C)/C=C\C=C(C)C(=O)Nc2c(C)c(OC(C)=O)c3c(c2O)C(=O)C(C)=C2OCOC(=C23)C(C)=CC(C)(O)C(O)C(C)C1O` (stereo not given), the growth inhibition was 11.9% and -16.8% and 23.8% in experiment [1]; -15.7% and -27.9% and -5.4% in experiment [2]; 12.1% and -26.9% and 3.05% in experiment [3]; -10.2% and -5.2% and 9.2% in experiment [4]; 26.9% and -13.5% and 10% in experiment [5]; 16.6% and -24.6% and 19.4% in experiment [6].

As to `NC(=O)c1c([N+](=O)[O-])ccc(N(CCCl)CCCl)c1[N+](=O)[O-]`, the growth inhibition is -5.1% in experiment [1]; 1.25% in experiment [2]; -12.9% in experiment [3]; 4.75% in experiment [4]; -5% in experiment [5]; -6.05% in experiment [6].

For `N.N.N.N.N.N.[I-].[Os]`, the growth inhibition is 23.5% in experiment [1]; 1.45% in experiment [2]; 5.4% in experiment [3]; 7.6% in experiment [4]; 1.25% in experiment [5]; -2% in experiment [6].

Regarding `OCCCCO`, the growth inhibition in experiment [1] is -5.9%; in experiment [2], -1.7%; in experiment [3], -12%; in experiment [4], -10.4%; in experiment [5], -12.1%; in experiment [6] it was 1.35%.

`NC(=O)c1ccc([As](O)O)cc1N`: the growth inhibition was -0.05% in experiment [1]; -4.9% in experiment [2]; -12.5% in experiment [3]; -4.75% in experiment [4]; -11.5% in experiment [5]; -9.1% in experiment [6].

As to `CCC(Cl)COP(=O)(OCC(Cl)CC)O/C(C)=C(\C)OP(=S)(OCC(Cl)CC)OCC(Cl)CC` (stereo not given), the growth inhibition was 86.5% (active) in experiment [1]; 93.2% (active) in experiment [2]; 93.8% (active) in experiment [3]; 99.2% (active) in experiment [4]; 98.8% (active) in experiment [5]; 96.8% (active) in experiment [6].

Consider `O=[N+]([O-])c1ccc([As](=O)(O)c2cccc([N+](=O)[O-])c2)cc1`, for which the growth inhibition in experiment [1] is 0.8%; in experiment [2], 1.3%; in experiment [3] it was 0.65%; in experiment [4], -28.9%; in experiment [5], 38.9%; in experiment [6] it was 7.4%.

On to `CC(Cl)CN(CC(C)Cl)c1ccc(-c2ccccc2)cc1` (stereo not given), for which the growth inhibition is 5.25% in experiment [1]; -13.8% in experiment [2]; 12.7% in experiment [3]; 18% in experiment [4]; -5% in experiment [5]; -30.9% in experiment [6].

On to `ClCC1CCN(CCc2ccccc2)CC1`, for which the growth inhibition in experiment [1] is -5.5%; in experiment [2] it was 13.8%; in experiment [3], 8.65%; in experiment [4], -36.6%; in experiment [5], -17.8%; in experiment [6], 9.65%.

As to `Cc1c(Cl)cccc1NC(=O)C(=O)C1C(=O)NC(=O)NC1=O`, the growth inhibition was -10.8% in experiment [1]; -10.8% in experiment [2]; -13.8% in experiment [3]; -6% in experiment [4]; -17.8% in experiment [5]; -17.9% in experiment [6].

With `C#CC1(O)CCCCCC1`, the growth inhibition in experiment [1] is 11.6%; in experiment [2] it was 3.45%; in experiment [3], -7.55%; in experiment [4] it was 8.55%; in experiment [5] it was 12.4%; in experiment [6], 6.8%.

`O=[N+]([O-])C(CO)C(CO)[N+](=O)[O-]` (stereo not given): the growth inhibition in experiment [1] is -5.95%; in experiment [2] it was -12.4%; in experiment [3] it was -1%; in experiment [4], -20.8%; in experiment [5] it was -13%; in experiment [6], -17.6%.

As for `O=P1(O)NP(=O)(O)NP(=O)(O)NP(=O)(O)N1`, the growth inhibition was -9.45% in experiment [1]; 2.9% in experiment [2]; -9.8% in experiment [3]; -5.45% in experiment [4]; -18.1% in experiment [5]; -3.95% in experiment [6].

`Cc1cc(C(C)(C)c2cc(C)c(O)c(C)c2)cc(C)c1O`: the growth inhibition in experiment [1] is 12.6%; in experiment [2] it was -41.1%; in experiment [3] it was -6.9%; in experiment [4], 27.4%; in experiment [5], -17.6%; in experiment [6], -12.3%.

Take `[CH3][Sb]([CH3])([CH3])([O]C(=O)C(Cl)Cl)[O]C(=O)C(Cl)Cl`: the growth inhibition is 10.1% in experiment [1]; -7.15% in experiment [2]; 15.3% in experiment [3]; -22.6% in experiment [4]; -1.7% in experiment [5]; 2.9% in experiment [6].

Consider `Cc1cccc(N)c1N`, for which the growth inhibition in experiment [1] is 24.1%; in experiment [2], -15.1%; in experiment [3] it was 11.1%; in experiment [4], 0.4%; in experiment [5] it was -0.45%; in experiment [6], 13.7%.

On to `N#Cc1ccc(N)cc1`, for which the growth inhibition was -2.9% in experiment [1]; -7.9% in experiment [2]; -37.5% in experiment [3]; -10.8% in experiment [4]; -18.4% in experiment [5]; -16.8% in experiment [6].

For the origin of these results see PubChem BioAssay (NCI).
